Source: PubChem BioAssay
Shown are actives, neighbours in structure and some others; about 3.5% of the full set was active somewhere.
FBW7 activator: activators of human E3 ligase FBW7; AlphaScreen FBW7–phospho-cyclin E peptide binding, activator screen; Q969H0; normalized activity (activation), % at 26.1 µM; hit rate 0.13% among 650,000; in the data active = normalized activity above about 1.9%;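 also: purified mutant Fbw7 with reduced substrate affinity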
MITF inh: human MITF inhibition, primary screen; O75030; AlphaScreen MITF homodimerization, bead proximity signal; inhibition, % at 2.6 µM; hit rate 0.91% among 650,000; in the data active = inhibition above about 50%;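 also: 0% = vehicle wells with protein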
GPR151 ag: activates the human receptor GPR151. PathHunter beta-arrestin GPR151 cells, luminescence. Q8TDV0. hit rate 1% among 650,000. activation, % at 11.2 µM; in the data active = activation above about 4.9%;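 also: 0% = median of compound wells and 100% = cells with positive control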
Target sequence (Q8TDV0 whole entry, looked up): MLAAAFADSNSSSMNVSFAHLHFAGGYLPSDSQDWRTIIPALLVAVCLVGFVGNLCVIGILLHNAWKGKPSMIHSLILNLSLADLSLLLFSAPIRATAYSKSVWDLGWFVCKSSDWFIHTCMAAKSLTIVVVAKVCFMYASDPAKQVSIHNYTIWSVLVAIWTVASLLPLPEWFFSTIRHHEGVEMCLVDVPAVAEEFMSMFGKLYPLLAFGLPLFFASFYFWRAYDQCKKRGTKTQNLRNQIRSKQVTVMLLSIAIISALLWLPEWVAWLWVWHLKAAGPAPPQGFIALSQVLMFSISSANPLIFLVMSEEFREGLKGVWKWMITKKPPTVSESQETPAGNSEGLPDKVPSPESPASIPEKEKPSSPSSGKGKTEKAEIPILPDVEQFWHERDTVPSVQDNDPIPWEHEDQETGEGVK
TEAD-YAP inh: TEAD-YAP interaction inhibition. HEK-TIYL cells, TEAD-Gal4/YAP UAS-luciferase luminescence. inhibition, % at 9.12 µM. hit rate 1.4% among 640,000. AID 1259422; in the data active = inhibition above about 32%;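 also: 0% = median of test compound wells and 100% = reference inhibitor wells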
* = called active by the depositor.

SMILES	FBW7 activator	MITF inh	GPR151 ag	TEAD-YAP inh
COc1ccc(C(=O)Nc2nc3ccc4sc(C)nc4c3s2)c(OC)c1	0.6	16.9	-0.4	48.5*
Cn1c(=O)c2[nH]c(Nc3cccc(C(F)(F)F)c3)nc2n(C)c1=O	0.0	16.2	0.8	44.6*
O=C(Nc1noc2ccccc12)c1ccc(F)cc1	0.2	-7.4	-11.5	44.3*
COc1cccc(C(=O)N2CCN(Cc3cc(OC)ccc3OC)CC2)c1	0.5	45.0	-0.3	2.9
O=C(COc1ccc2ccccc2c1)Nc1cccc(C(=O)Nc2ccccc2C(=O)O)c1	-0.1	-3.7	1.1	8.0
Cc1ccc2nc(=S)n(C(=O)c3ccccc3F)n2c1	-0.1	2.0	-1.1	62.4*
CC(C)N(CCNc1nc(-c2cccc(N)c2)nc2c1ncn2C(C)C)C(C)C	0.0	-7.1	1.2	53.2*
O=C(/C=C/Nc1ccccc1I)c1ccccn1	0.0	8.9	-4.9	80.3*
CCN(C(=O)c1coc(=O)c2ccccc12)c1cccc(Cl)c1	-0.1	6.3	0.0	39.4*
CCOc1ccc(NC(=O)COc2ccc(C3C(C#N)=C(N)Oc4n[nH]c(C)c43)cc2)cc1 (configuration not stated)	-0.2	-2.0	0.3	-6.5
O=C1C(Nc2ccc(O)cc2)=C/C(=N/S(=O)(=O)c2cccs2)c2ccccc21	-0.6	29.4	-1.8	97.4*
CCOC(=O)Nc1c(C)cc(C)cc1[N+](=O)[O-]	0.2	8.0	-0.1	50.0*
CCc1ccc(-c2cc(C(=O)Nn3cnnc3)c3ccccc3n2)cc1	0.5	7.1	-3.0	81.9*
Brc1cccc(Nc2nc3nonc3nc2NCc2ccco2)c1	0.6	-4.3	0.2	87.1*
Cc1cccc(-n2c(C)cc(C(=O)OCc3c(C)noc3C)c2C)c1	-0.1	8.1	-1.4	41.2*
CC1Cc2ccccc2N1C(=O)c1ccc2c(c1)OCO2 (configuration not stated)	-0.1	2.4	0.2	6.7
COc1ccc(C(c2nnnn2C(C)C)N2CCN(c3ccccc3OC)CC2)cc1 (configuration not stated)	0.1	3.4	-0.6	-5.2
CCc1c(O)nc(SCC(=O)Nc2nc(C)cs2)[nH]c1=O	0.0	19.5	0.8	-3.8
Cc1c(S(=O)(=O)NCc2ccc(S(N)(=O)=O)cc2)sc2ccc(Cl)cc12	0.0	14.4	-0.5	-1.6
Cc1ccc2cc(-c3nc4ccccc4[nH]3)c(=O)oc2c1	2.4*	21.2	-2.6	-18.7
COc1ccccc1/C=C1/NC(=O)N(c2cccc(Cl)c2)C1=O	0.2	18.3	-1.4	-6.1
COC(=O)c1ccc(N2N=C(C)/C(=C/c3ccc(C)s3)C2=O)cc1	0.1	-2.7	-0.5	1.8
O=C(Nc1ccc(Cl)cc1)C(Cc1ccccc1)N1C(=O)C2C3c4ccccc4C(c4ccccc43)C2C1=O (configuration not stated)	0.0	-8.4	1.7	-1.3
Cc1nc2c(ccc3nc(NC(=O)CCc4ccccc4)sc32)s1	-0.1	-8.2	1.6	47.8*
CC(=O)Nc1cccc(NC(=O)COc2ccc(Oc3ccccc3)cc2)c1	0.4	20.2	1.0	-1.1
SMILES	FBW7 activator	MITF inh	GPR151 ag	TEAD-YAP inh
Cc1ccc(-n2c(SCc3cccc(C)c3)nc3[nH]ncc3c2=O)cc1	0.6	18.9	0.1	4.2
Cc1ccc(C(=O)CNC(=O)c2ccccc2)cc1	-0.1	3.9	-7.6	65.4*
O=C(Cn1cnc2c(nnn2-c2ccccc2)c1=O)N1CCCCCC1	-0.2	-0.9	1.9	-5.4
CC(NC(=O)Nc1ccc(Cl)c(Cl)c1)C1CCCO1 (configuration not stated)	1.9*	17.2	-1.7	-48.8
COc1cccc(C(=O)/C=C\Nc2ccc(OC)cc2OC)c1	-0.1	0.6	-8.8	79.7*
COc1ccc(-c2cc(NCc3cccc(C(F)(F)F)c3)nc(N)n2)cn1	-0.1	0.7	3.8	46.3*
CCc1ccc(C(=O)Nc2ccc(Br)cn2)cc1	0.2	10.7	-3.9	38.1*
O=C1CC(c2ccccc2Cl)CC(O)=C1C=Nc1ccc([N+](=O)[O-])cc1 (configuration not stated)	-0.1	-2.5	-1.8	0.6
CCOC(=O)c1sc(NC(=O)c2cc([N+](=O)[O-])ccc2Sc2nnnn2C)cc1C	0.2	13.2	0.1	8.3
Nn1c(SCC(=O)Nc2ccc(OC(F)F)cc2)nnc1C(F)(F)F	0.0	6.9	-0.4	0.1
Cc1ccc2nc(-c3ccc(SCC(N)=O)nc3)[nH]c2c1	-0.1	-5.3	1.4	53.1*
Oc1c(CN2CCCCCC2)cc(Cl)c2cccnc12	-1.1	45.8	-1.2	50.5*
O=[N+]([O-])c1ccc(/C=N/N2CCOCC2)cc1	0.0	0.7	0.6	-31.5
O=C(c1ccc(S(=O)(=O)c2ccc(F)cc2)c([N+](=O)[O-])c1)N1CCC2(CC1)OCCO2	-0.1	2.0	-0.4	4.3
COc1ccc(C2=C/C(=C/c3ccco3)C(=O)O2)cc1OC	-0.1	73.7*	-0.6	-3.4
Cc1ccc(-c2nnc(SCc3nc4sc(C)c(C)c4c(=O)[nH]3)n2N)cc1	-0.2	-10.4	1.7	-4.4
CCOC(=O)c1c(NC(=O)CSc2nc(C)cc(=O)[nH]2)sc2c1CCCC2	0.3	3.1	0.6	0.3
c1cc(Nc2nc(NC3CC3)c3ncn(-c4ccsc4)c3n2)ncn1	7.4*	7.2	0.4	-25.0
CCC(=O)c1ccc(OCC(O)CN2CCN(c3ccccc3OC)CC2)cc1 (configuration not stated)	-0.2	-0.8	2.4	3.9
CCN(CC)c1ccc2cc(-c3nc4ccccc4n3C)c(=O)oc2c1	0.7	-1.6	0.5	32.6*
CCCOc1ccc(/C(O)=C2/C(=O)C(=O)N(c3ccccn3)C2c2ccc(Cl)cc2)cc1C (configuration not stated)	-0.1	-7.1	1.4	-1.6
CCCCN(CC)S(=O)(=O)c1ccc(F)c(C(=O)Nc2ccc(OCC)cc2)c1	-0.1	5.2	2.2	12.9
COc1ccc(C2=NN3C(C2)c2ccccc2OC3c2ccccc2)cc1 (configuration not stated)	-0.1	0.8	-0.3	-58.7
C=CCN1C(=O)/C(=C2/C(=O)N(CC(=O)Nc3cccc(C)c3)c3ccccc32)SC1=S	0.1	-9.6	-1.2	2.9
COc1cccc(NC(=O)c2cnc(SCC(=O)N3CCN(c4ccccc4)CC3)n(C)c2=O)c1	-0.1	-6.6	-2.2	35.5*
SMILES	FBW7 activator	MITF inh	GPR151 ag	TEAD-YAP inh
COc1ccc(C(=O)c2cc(C)sc2NC(=O)CN2CCOCC2)cc1	0.0	7.5	-0.7	7.8
O=C(NCCc1ccccc1)N1CCC(c2nnc(C3CC3)s2)CC1	2.6*	-6.7	2.1	-11.0
Oc1ccccc1C(Nc1ncccn1)c1ccc2cccnc2c1O (configuration not stated)	-0.6	28.4	4.2	33.5*
Cn1c(Nc2nc(NC3CC3)c3ncn(-c4ccsc4)c3n2)nc2ccccc21	0.1	9.3	-1.0	58.6*
COc1cc(NC(=O)c2ccc(N3CC4CC(C3)c3cccc(=O)n3C4)c(NC(=O)Cc3c(F)cccc3Cl)c2)cc(OC)c1OC (configuration not stated)	-0.1	-14.7	-0.3	-2.0
Cc1ccc(-c2ccc(SCC(=O)N3CCCCC3)nn2)cc1	-0.3	-4.5	0.1	-20.3
CC1CCN(S(=O)(=O)c2cccc(C(=O)Nc3ccccc3C(=O)N3CCOCC3)c2)CC1	-0.1	-10.5	2.0	-2.2
O=C(c1ccc(S(=O)(=O)c2ccc(F)cc2)c([N+](=O)[O-])c1)N1CCCCCC1	-0.1	-3.5	-0.4	33.9*
